Data published in PubChem BioAssay.
The source made the active and inactive calls. Unless noted, no rule for the calls is given here.

How the values were obtained:
[1] = compounds binding Alexa647 anti-His antibody – biochemical, small-molecule microarray, 635 nm fluorescence, artefact control for SMM control protein annotation, primary screen (AID 1128); conditions: higher = more signal;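 also: score merges feature fluorescence with signal-to-noise for each printed compound spot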
[2] = tested on: Human papillomavirus type 1a E7 protein (residues 1-88); assay: HPV1a E7 small-molecule binders, primary screen, biochemical, small-molecule microarray, residues 1-88, 635 nm (AID 1129); conditions: small-molecule microarray binding, fluorescence 635 nm; higher = more signal
[3] = target: Focal adhesion kinase 1 (Homo sapiens) (UniProt Q05397); assay: PTK2 protein binding on printed compound slides – biochemical, small-molecule microarray, 635/667 nm fluorescence, BSA, DTT, primary screen (AID 1130); conditions: 635 nm fluorescence, higher = more signal;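 also: composite of spot emission at 667 nm and signal to noise over triplicate slides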
Chain of Focal adhesion kinase 1 (Homo sapiens) (Q05397 whole entry, looked up): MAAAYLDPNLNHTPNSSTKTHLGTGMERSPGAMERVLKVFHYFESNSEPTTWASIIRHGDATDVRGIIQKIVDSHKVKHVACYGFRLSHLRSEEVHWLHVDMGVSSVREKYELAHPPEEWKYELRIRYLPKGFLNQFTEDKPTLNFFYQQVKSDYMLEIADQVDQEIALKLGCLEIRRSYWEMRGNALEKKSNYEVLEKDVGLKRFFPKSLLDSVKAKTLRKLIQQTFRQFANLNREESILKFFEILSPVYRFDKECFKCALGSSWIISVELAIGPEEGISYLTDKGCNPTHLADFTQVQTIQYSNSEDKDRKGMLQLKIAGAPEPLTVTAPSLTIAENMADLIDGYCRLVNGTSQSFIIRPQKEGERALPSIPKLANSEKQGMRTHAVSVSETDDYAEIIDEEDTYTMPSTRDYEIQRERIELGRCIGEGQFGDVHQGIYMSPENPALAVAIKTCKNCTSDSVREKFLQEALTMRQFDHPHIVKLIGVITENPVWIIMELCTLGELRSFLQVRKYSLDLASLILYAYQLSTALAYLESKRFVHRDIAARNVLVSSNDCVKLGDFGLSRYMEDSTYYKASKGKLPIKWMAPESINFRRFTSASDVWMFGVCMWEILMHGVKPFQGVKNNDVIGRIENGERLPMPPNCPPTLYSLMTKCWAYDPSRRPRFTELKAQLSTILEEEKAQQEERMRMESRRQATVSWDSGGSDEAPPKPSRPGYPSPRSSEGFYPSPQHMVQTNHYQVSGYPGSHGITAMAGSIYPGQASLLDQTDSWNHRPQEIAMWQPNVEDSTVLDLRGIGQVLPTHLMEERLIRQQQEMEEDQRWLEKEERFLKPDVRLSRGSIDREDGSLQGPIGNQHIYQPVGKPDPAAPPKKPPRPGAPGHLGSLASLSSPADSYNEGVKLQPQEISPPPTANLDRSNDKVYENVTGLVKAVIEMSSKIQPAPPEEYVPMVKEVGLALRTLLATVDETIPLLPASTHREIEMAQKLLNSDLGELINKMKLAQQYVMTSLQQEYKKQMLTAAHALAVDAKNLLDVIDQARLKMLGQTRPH

[4] = tested on: Fibrinogen (Alexa647-labelled); assay: Alexa647-fibrinogen binding to printed small molecules – biochemical, small-molecule microarray, 635/667 nm fluorescence, artefact control for SMM control-protein annotation, profiling panel (AID 1131); conditions: fibrinogen-A647 binding fluorescence, higher = more signal;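 also: z-score merges 667 nm fluorescence with per-spot signal-to-noise over triplicate slides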
[5] = target: Follistatin (Homo sapiens) (UniProt P19883); assay: FST protein binding to printed compounds – biochemical, small-molecule microarray, 635/667 nm fluorescence, primary screen (AID 1132); conditions: 635 nm fluorescence, higher = more signal
Chain of Follistatin (Homo sapiens) (P19883 whole entry, looked up): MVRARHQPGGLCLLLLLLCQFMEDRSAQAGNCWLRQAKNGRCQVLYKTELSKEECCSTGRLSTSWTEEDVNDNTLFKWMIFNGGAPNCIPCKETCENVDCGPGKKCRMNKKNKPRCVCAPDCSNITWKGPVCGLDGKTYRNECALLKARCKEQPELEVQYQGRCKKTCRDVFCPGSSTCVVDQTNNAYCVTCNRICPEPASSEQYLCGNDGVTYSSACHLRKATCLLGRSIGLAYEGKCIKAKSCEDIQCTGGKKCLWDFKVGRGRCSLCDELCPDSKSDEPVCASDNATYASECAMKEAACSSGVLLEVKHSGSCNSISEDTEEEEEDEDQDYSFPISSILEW

[6] = target: Fibroblast growth factor 2 (Homo sapiens) (UniProt P09038); assay: basic fibroblast growth factor binding to printed compounds – biochemical, small-molecule microarray, 635/667 nm fluorescence, primary screen (AID 1133); conditions: FGF2, fluorescence 635/667, higher = more signal
Chain of Fibroblast growth factor 2 (Homo sapiens) (P09038 whole entry, looked up): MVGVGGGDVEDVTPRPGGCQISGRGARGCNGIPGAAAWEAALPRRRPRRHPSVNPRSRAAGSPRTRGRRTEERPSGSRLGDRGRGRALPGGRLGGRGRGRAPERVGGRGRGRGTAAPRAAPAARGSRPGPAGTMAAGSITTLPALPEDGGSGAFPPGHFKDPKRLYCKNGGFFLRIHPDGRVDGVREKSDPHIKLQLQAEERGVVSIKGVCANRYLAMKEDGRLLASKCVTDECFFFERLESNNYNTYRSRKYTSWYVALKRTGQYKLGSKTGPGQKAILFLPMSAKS

[7] = JC-1 mitochondrial potential readout, lung cancer cells – cell-based, A549, JC-1 fluorescence, basal, 24 h, 100 nL, profiling panel (AID 1138); conditions: higher = more signal;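 also: A549 lung adenocarcinoma cells under basal conditions with no added stimulus; test concentration not given here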
Lefty1 = Lefty1 protein binding to printed compounds – biochemical, small-molecule microarray, 635/667 nm fluorescence, primary screen (AID 1139); conditions: fluorescence 635/667, higher = more signal
[8] = tested on: wheat germ agglutinin (Triticum aestivum), Alexa647-labelled; assay: Alexa647-WGA lectin binding to printed small molecules – biochemical, small-molecule microarray, 635/667 nm fluorescence, artefact control for SMM control-protein annotation, profiling panel (AID 1140); conditions: WGA-A647 binding, 635 nm fluorescence, higher = more signal;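 also: score merges 667 nm feature emission with signal to noise over triplicate slides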
[9] = target: Luciferin 4-monooxygenase (Photinus pyralis) (UniProt P08659); assay: inhibition of purified Photinus pyralis luciferase – biochemical, luminescence, purified enzyme, 2006 set, primary screen (AID 1141); conditions: purified firefly luciferase, SteadyGlo luminescence, 30 min; higher = more signal, called active from +8 up or from −8 down;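 also: cell-free assay with purified firefly luciferase at 100 ng per well in PBS; test concentration not given here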
Chain of Luciferin 4-monooxygenase (Photinus pyralis) (P08659 whole entry, looked up): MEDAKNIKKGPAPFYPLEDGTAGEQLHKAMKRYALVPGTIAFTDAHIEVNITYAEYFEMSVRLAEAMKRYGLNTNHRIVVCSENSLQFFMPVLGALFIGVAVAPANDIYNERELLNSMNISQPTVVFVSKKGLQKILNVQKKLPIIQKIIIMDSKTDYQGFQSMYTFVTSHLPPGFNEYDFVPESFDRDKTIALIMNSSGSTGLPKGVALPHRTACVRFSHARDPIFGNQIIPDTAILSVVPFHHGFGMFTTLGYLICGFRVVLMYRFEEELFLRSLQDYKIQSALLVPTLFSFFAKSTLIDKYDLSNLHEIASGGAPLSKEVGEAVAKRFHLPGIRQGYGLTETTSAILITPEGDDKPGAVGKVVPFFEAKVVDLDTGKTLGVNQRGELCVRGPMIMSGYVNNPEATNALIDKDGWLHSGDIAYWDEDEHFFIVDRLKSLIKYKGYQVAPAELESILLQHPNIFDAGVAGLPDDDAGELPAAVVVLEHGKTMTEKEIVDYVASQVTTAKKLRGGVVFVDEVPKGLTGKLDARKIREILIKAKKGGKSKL

[10] = tested on: Wnt5a (protein binding on small-molecule microarray); assay: small molecules binding Wnt5a protein – biophysical, small-molecule microarray, 635/667 nm fluorescence, primary screen (AID 1142); conditions: 635 nm fluorescence, higher = more signal;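 also: fluorescence read at 667 nm with signal to noise per printed feature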
[11] = ATP-based viability of Huh7 replicon cells – cell-based, CellTiter-Glo luminescence, basal, 48 h, cytotoxicity control for HCV replication inhibitor project, primary screen (AID 1143); conditions: higher = more signal, called active from +8 up or from −8 down;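 also: Huh7 hepatoma cells carrying a hepatitis C replication reporter with no stimulus; test concentration not given here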
[12] = Pseudomonas biofilm growth suppression – PAO1 strain, BacTiter-Glo luminescence, LB-PBS, primary screen (AID 1144); conditions: P. aeruginosa PAO1 biofilm, 12 h, higher = more signal
[13] = basal CRE-LacZ reporter activity in PC12 – cell-based, unstimulated, primary screen (AID 1145); conditions: no forskolin, luminescence, 4.5 h, higher = more signal, called active from +8 up or from −8 down
[14] = forskolin-driven CRE-LacZ activity in PC12 – cell-based, CRE-LacZ reporter, forskolin-stimulated, primary screen (AID 1146); conditions: luminescence, 4.5 h, higher = more signal, called active from +8 up or from −8 down;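 also: PC12 cells with 6xCRE LacZ reporter stimulated by forskolin 10 µM; beta-galactosidase reporter signal reflecting CREB driven transcription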
[15] = target: Streptavidin (Streptomyces avidinii) (UniProt P22629); assay: compounds binding control protein streptavidin – biophysical, small-molecule microarray, 635/667 nm fluorescence, artefact control for SMM compound annotation, primary screen (AID 1147); conditions: higher = more signal;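 also: signal reflects streptavidin binding to arrayed compounds as a control protein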
Chain of Streptavidin (Streptomyces avidinii) (P22629 whole entry, looked up): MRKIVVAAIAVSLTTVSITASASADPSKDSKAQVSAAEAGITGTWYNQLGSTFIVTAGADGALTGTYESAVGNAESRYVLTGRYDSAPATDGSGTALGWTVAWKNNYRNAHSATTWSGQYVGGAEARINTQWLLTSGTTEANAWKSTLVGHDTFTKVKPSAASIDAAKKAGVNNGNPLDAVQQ

[16] = probe aInhba binding on compound microarray – biochemical, small-molecule microarray, 635/667 nm fluorescence, primary screen (AID 1148); conditions: higher = more signal;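 also: score merges 667nm spot fluorescence with signal-to-noise for antibody binding to printed compounds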
Torsin-1A (Homo sapiens) [17] = target: Torsin-1A (Homo sapiens) (UniProt O14656); assay: TOR1A wild-type binding on microarray – cell lysate, small-molecule microarray, lysate, 635/667 nm, primary screen (AID 1149); conditions: COS7 hTOR1A-WT lysate, 635 nm fluorescence, higher = more signal
Chain of Torsin-1A (Homo sapiens) (O14656 whole entry, looked up): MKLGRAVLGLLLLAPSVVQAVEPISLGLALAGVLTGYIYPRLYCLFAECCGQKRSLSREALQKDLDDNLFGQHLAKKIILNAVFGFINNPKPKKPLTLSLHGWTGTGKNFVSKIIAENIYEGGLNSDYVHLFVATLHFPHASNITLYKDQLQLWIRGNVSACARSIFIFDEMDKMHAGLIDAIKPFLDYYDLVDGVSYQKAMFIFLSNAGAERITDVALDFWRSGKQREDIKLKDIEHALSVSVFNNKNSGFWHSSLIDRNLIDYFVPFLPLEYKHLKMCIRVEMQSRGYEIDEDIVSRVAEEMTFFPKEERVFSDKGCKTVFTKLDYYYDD

Torsin-1A (Homo sapiens) [18] = target: Torsin-1A (Homo sapiens) (UniProt O14656); assay: torsin A mutant lysate binding on microarrays – cell lysate, small-molecule microarray, COS7 lysate, 635/667 nm fluorescence, primary screen (AID 1150); conditions: COS7 hTOR1A mutant lysate, 635 nm fluorescence, higher = more signal;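 also: score pools 667 nm emission and signal to noise measuring lysate protein binding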
[19] = tested on: Sonic hedgehog protein (Shh); assay: Sonic hedgehog microarray binding compounds – biochemical, small-molecule microarray, 635/667 nm fluorescence, primary screen (AID 1151); conditions: 635 nm fluorescence, higher = more signal;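 also: Shh protein binding to compounds spotted on small-molecule microarray slides; score combines spot fluorescence intensity with signal-to-noise across triplicate slides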

Structure (SMILES) | composite z-score [1] | composite z-score [2] | composite z-score [3] | composite z-score [4] | composite z-score [5] | composite z-score [6] | z-score [7] | composite z-score (Lefty1) | composite z-score [8] | z-score [9] | composite z-score [10] | z-score [11] | z-score [12] | z-score [13] | z-score [14] | composite z-score [15] | composite z-score [16] | composite z-score (Torsin-1A (Homo sapiens) [17]) | composite z-score (Torsin-1A (Homo sapiens) [18]) | composite z-score [19]
C=C(COC)/C(=C/C[C@H](OC(=O)c1ccncc1)c1cccc(OCCO)c1)c1cc(C(=O)OC)ccc1OC | 0.844 | 1.1 | 0.381 | 0.317 | 0.127 | 0.245 | 1.48 | 0.819 | 0.0332 | -1.04 (inactive) | 0.176 | -0.865 (inactive) | 0.358 (inactive) | 8.63 (active) | -0.616 (inactive) | -0.258 | -0.024 | 0.63 | 0.849 | 1.38
[N-]=[N+]=NCc1ccccc1C[C@]1(C(=O)NCCN2CCOCC2)N=C(c2ccc(OCCCO)cc2)O[C@H]1c1ccccc1N=[N+]=[N-] | 0.853 | 1.25 | 0.669 | 0.989 | 0.714 | 0.0056 | 1.29 | -0.209 | 0.976 | -7.78 (inactive) | 0.152 | -3.01 (inactive) | -0.446 (inactive) | 1.65 (inactive) | -0.891 (inactive) | 1.05 | 0.279 | 0.304 | 0.283 | -0.0478
COC(=O)C[C@@H]1C[C@H](C)[C@]2(O1)C(=O)N(Cc1ccccc1)c1ccc(NC(C)=O)cc12 | 0.716 | 0.453 | -0.183 | 0.458 | 0.431 | 0.471 | -1.05 | 0.488 | -0.259 | 0.0257 (inactive) | 0.739 | -0.578 (inactive) | 0.347 (inactive) | 3.56 (inactive) | -0.47 (inactive) | -0.101 | -0.128 | 0.0771 | 0.362 | 0.034
O=c1cccc(C=Cc2ccccc2)o1 | -0.23 | -0.191 | -0.599 | -0.58 | -0.723 | -1.63 | 0.302 | -0.282 | -0.531 | 1.35 (inactive) | -0.276 | -0.273 (inactive) | -0.544 (inactive) | -0.676 (inactive) | 0.801 (inactive) | -0.532 | 0.144 | -0.994 | -0.711 | -0.604
CC(C)NC(=O)[C@@H]1c2ccccc2C(=O)N(Cc2ccccc2)[C@H]1c1ccc(CO)cc1 | 0.166 | 0.482 | 0.512 | -0.367 | -0.797 | 0.394 | 0.484 | -1.54 | 0.826 | 0.413 (inactive) | -0.0365 | -0.0084 (inactive) | -0.0818 (inactive) | 0.0279 (inactive) | 0.669 (inactive) | -0.501 | 0.0345 | -0.124 | -0.744 | 0.495
